These results are taken from PubChem BioAssay AID485270 (The Scripps Research Institute Molecular Screening Center, 2010).

The structures appear in SMILES notation. Screen size: about 330,000 compounds; about 5,800 (1.8%) were called active. What follows is part of a selection rich in actives, with near analogues and random picks from the rest. Values without a mark were called inactive. No stated cut-off is given here; in the data, active means inhibition mostly above about 38% (no sharp cut-off); inactive means mostly below about 40%.

Orexin/Hypocretin receptor type 1 (Homo sapiens), sequence (O43613 whole entry, looked up): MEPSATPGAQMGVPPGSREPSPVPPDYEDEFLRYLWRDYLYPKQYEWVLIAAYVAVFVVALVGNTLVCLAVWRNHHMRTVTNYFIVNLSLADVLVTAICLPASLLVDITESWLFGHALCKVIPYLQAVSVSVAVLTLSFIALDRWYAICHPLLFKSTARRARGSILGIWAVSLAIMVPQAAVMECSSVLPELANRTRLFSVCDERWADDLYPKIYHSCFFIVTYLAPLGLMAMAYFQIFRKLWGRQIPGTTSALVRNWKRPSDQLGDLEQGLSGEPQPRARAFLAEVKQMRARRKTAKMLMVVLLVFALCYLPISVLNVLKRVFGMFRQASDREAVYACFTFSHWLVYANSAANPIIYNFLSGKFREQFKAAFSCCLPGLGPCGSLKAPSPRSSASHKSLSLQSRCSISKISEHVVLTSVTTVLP

This experiment concerns the target Orexin/Hypocretin receptor type 1 (Homo sapiens) (UniProt O43613). The experiment is described as follows: antagonists of human orexin 1 receptor (OX1R) (AID 485270).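 Further: 0% = agonist challenge alone and 100% = reference antagonist.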 Particulars: OX1R-expressing cells, FRET antagonist read-out; at 6.6 µM; stronger effect = higher value.
For orientation: inhibition means the relative decrease from the control value, in per cent. As to `COc1ccc(NS(=O)(=O)c2ccc(C(=O)Nc3c(C)n(C)n(-c4ccccc4)c3=O)cc2)cc1`, the inhibition is 8.89%. Under `O=[N+]([O-])c1cccc(/C=N/Nc2ncc(Br)cn2)c1` stands 25.3%. Turning to `CN(CCc1ccccc1)C(=O)c1cccc(NC(=O)Cc2ccc([N+](=O)[O-])cc2)c1`, the inhibition is 14.3%. On to `COC(=O)[C@]1(Cc2ccccc2)N[C@H](CN(C)S(=O)(=O)c2ccc(OC(F)(F)F)cc2)[C@@H]2C(=O)N(Cc3ccccc3)C(=O)[C@@H]21`, for which the inhibition is 5.26%. Regarding `COc1ccc2c(Cl)c(C(=O)NCc3ccco3)sc2c1`, the inhibition was 5.49%.

With `CCOCCCNC(=O)c1cc2c(=O)n3ccccc3nc2s1`, the inhibition is 32.8%.

On to `O=C(O)C1CCCN(S(=O)(=O)c2cccc3cccnc23)C1` (stereo not drawn), for which the inhibition is 4.71%. For the compound `COc1ccccc1NC(=O)COC(=O)c1ccccc1SCC(=O)N1CCCC1`, the inhibition is 23.9%. As for `CN(CCOc1ccc(Br)cc1)CC(=O)Nc1cccc(S(=O)(=O)NC2=NCCC2)c1`, the inhibition was 18.8%. With `Cc1cc(CNC(=O)c2cccc([N+](=O)[O-])c2)c2ccccc2n1`, the inhibition is 58.6%. For `Fc1ccc(-n2c(Cc3ccccc3)nnc2SCc2nc(-c3ccc(Cl)cc3)no2)cc1`, the inhibition is 35% (active).

Regarding `CN(Cc1ccc(F)cc1)C(=O)CN1C(=O)c2ccccc2S1(=O)=O`, the inhibition was 13.1%.

As to `COC(=O)COc1cccc2c(=O)n(CC(=O)NCCc3ccc(OC)c(OC)c3)ccc12`, the inhibition is 1.07%. `O=C(Nc1cccnc1)c1ccc(Cl)cc1[N+](=O)[O-]`: the inhibition was 22.6%.

On to `Cc1cccc(NC(=O)C2CCCN2S(=O)(=O)c2ccc(F)cc2)c1C` (stereo not drawn), for which the inhibition is 50% (active). `NCCN1CCN2C(=O)CN(C(=O)c3ccccc3)CC12` (stereo not drawn): the inhibition is 6.95%. As to `CCn1nc(C(=O)NNS(=O)(=O)c2cc(/C=C/C(=O)O)cc(OC)c2OC)c2ccccc2c1=O`, the inhibition is 3.49%. With `CC(NCC(=O)Nc1ccccc1C(=O)NC1CC1)c1ccccc1Cl` (stereo not drawn), the inhibition is 29.4% (active).

As to `O=C(CSc1ncnc2sccc12)NC1CCS(=O)(=O)C1` (stereo not drawn), the inhibition was 4.8%. `C=CCn1c(SCc2cc(C(=O)OC)c(C)o2)nnc1-c1ccncc1`: the inhibition was 18.3%. Under `Cc1ccc2c(c1)c1ncnc(N3CCc4ccccc4C3)c1n2C` stands 74.4% (active); under `CCOC(=O)[C@H]1[C@H]2COc3cc(OC)ccc3[C@@H]2N2C(=O)CN(Cc3ccc(Cl)cc3)C(=O)[C@@]12C`, 7.39%. Turning to `COc1ccc(N(C)C(=O)C2CCN(S(=O)(=O)c3cccc4nsnc34)CC2)cc1`, the inhibition was 14.4%. Turning to `Fc1ccc2cnc(-c3ccccc3)cc2c1`, the inhibition is 1.78%. On to `Cc1cc(NC(=O)CSCC(=O)NC(C)c2ccccc2)no1` (stereo not drawn), for which the inhibition is -1.97%. For `COc1ccc(CNc2nc3c(c(=O)[nH]c(=O)n3C)n2Cc2ccccc2)cc1`, the inhibition is -5.7%. In the case of `O=C(C1CCCO1)N1CCC(c2nc3ccccc3[nH]2)CC1` (stereo not drawn) it was -1.4%.

For `O=C(c1ccncc1)c1ccc([N+](=O)[O-])cc1`, the inhibition was 163% (active). On to `COc1ccc(/C=C2\SC(=O)N(CCC(=O)NC3CCS(=O)(=O)C3)C2=O)cc1` (stereo not drawn), for which the inhibition is 49.4% (active).

On to `CC(Sc1nncn1C)C(=O)NCCC1=CCCCC1` (stereo not drawn), for which the inhibition was 5.26%. Regarding `C[C@]12c3[nH]c4ccc(Cl)cc4c3CCN1C(=O)[C@@H](CC(=O)NCCCn1ccnc1)C[C@@H]2C(=O)N1CCOCC1`, the inhibition is 14.5%.

On to `O=C(Nc1cc(S(=O)(=O)N2CCCCC2)ccc1Cl)C1COc2ccccc2O1` (stereo not drawn), for which the inhibition was 2.12%. Take `CCn1ccnc1CN(C)C(=O)c1cc(COc2ccc(Cl)cc2OC)on1`: the inhibition is 16.5%.

With `CCCCOc1ccc(N(CC(=O)NC(C)C)C(=O)CCC(=O)Nc2ccccn2)cc1`, the inhibition was 4.64%. `Cc1ccc(C2(C)NC(=O)N(CC(=O)N3CC(=O)Nc4ccccc43)C2=O)cc1` (stereo not drawn): the inhibition is 2.94%. On to `CC(=O)c1c(C)[nH]c(C(=O)COC(=O)c2cccc(S(=O)(=O)N(C)c3ccccc3)c2)c1C`, for which the inhibition was 69.6% (active). With `O=C(NNC(=O)c1ccc(Cl)nc1)c1ccc(Br)cc1`, the inhibition is 8.95%.

For `Cc1cc(C)c(C#N)c(SCc2ccccc2C(=O)O)n1`, the inhibition was 27.5%.

In the case of `Cc1ccc2c(c1)c1ncn(CCC3=CCCCC3)c(=O)c1n2C`, the inhibition was 18.4%. In the case of `CCCCC(=O)Nc1cc(C)c2c(=O)oc3ccccc3c2n1` it was 1.27%.

Take `CCN(CC)C(=O)[C@H]1C[C@H](CC(=O)NCC23CC4CC(CC(C4)C2)C3)C(=O)N2CCc3c([nH]c4cc(CCC(=O)N(C)C)ccc34)[C@]12C`: the inhibition is 5.23%. On to `O=C1CSc2ccc(C(=O)NCc3ccccn3)cc2N1`, for which the inhibition is 3.47%. For the compound `CC(=O)N(C1=C(Cl)C(=O)c2ccccc2C1=O)c1ccc(C(=O)O)cc1`, the inhibition is 39.2% (active).

In the case of `O=C1COc2ccc(C(=O)COC(=O)c3ccccc3Cl)cc2N1`, the inhibition was 8.89%. As for `CN1OC(COC(=O)c2ccc(Cl)cc2)CC1c1ccccc1` (stereo not drawn), the inhibition was -0.66%. As to `Cc1cc(C)c(C#N)c(SCc2[nH]nc3c2C(c2ccccc2)C(C#N)=C(N)O3)n1` (stereo not drawn), the inhibition is 60.2% (active). Under `COC(=O)[C@]1(C)N[C@H](CN(C)C(=O)c2ccc(C(C)(C)C)cc2)[C@@H]2C(=O)N(C)C(=O)[C@@H]21` stands 6.6%; under `Cc1cc(/C=N/NC(=O)c2cccnc2)c(C)n1CC(C)C`, 3.61%. In the case of `Cc1cccc(OCC(=O)OCC(=O)Nc2ccc(Cl)cn2)c1`, the inhibition is 4.09%. With `CN(C)CCNC(=O)/C(=C/c1cccc([N+](=O)[O-])c1)NC(=O)c1ccccc1`, the inhibition was 12.9%. In the case of `O=C1c2cccc3cccc(c23)C(=O)N1CCCCCc1n[nH]c(=S)o1`, the inhibition is 47.3%. With `CCOc1ccc(CCNC(=O)C(CC)n2nc(C)n3c(cc4sccc43)c2=O)cc1OCC` (stereo not drawn), the inhibition was 92.1% (active). In the case of `COc1ccc(CNC(=O)C[C@H]2C[C@H](C(=O)N3CCOCC3)[C@@]3(CCC4CCCC4)c4[nH]c5ccc(Cl)cc5c4CCN3C2=O)cc1OC`, the inhibition is 0.33%. In the case of `O=C(Nc1ccc(Br)cn1)c1ccc([N+](=O)[O-])cc1Cl` it was 13.9%; in that of `Cc1c(C(=O)N2CC(C)OC(C)C2)sc2nc(-c3ccccc3)cn12` (stereo not drawn), 19.5%; in that of `O=C(COc1ccccc1F)NNC(=O)c1cc(Br)ccc1Cl`, 12.4%. Under `Cc1[nH]n(C)c(=O)c1N=Nc1ccc(S(C)(=O)=O)cc1` stands 75.9% (active); under `CC(C)OCCCNC(=O)c1cc(Sc2ccc(F)cc2)nc2ccccc12`, 23.4%; under `COc1ccccc1CNC(=O)COC(=O)c1cccs1`, 2.2%. `Cc1cccc(-c2nnc(SCC(=O)O)n2Cc2ccccc2)c1`: the inhibition is -2.09%. As to `O=C(NCCN1C(=O)S/C(=C\c2cccnc2)C1=O)c1ccc(S(=O)(=O)N2CCCC2)cc1`, the inhibition is 41%.

For the compound `O=C(Cc1cccs1)NCc1cccc(C(F)(F)F)c1`, the inhibition is -2.11%.

With `O=C(CNC(=O)c1ccccc1F)OCC(=O)c1c[nH]c2ccccc12`, the inhibition was 3.49%.

`Cc1ccnc(Nc2nc3ccccc3s2)n1`: the inhibition was 55.2% (active). In the case of `Cc1c(/C=N/N2C(=O)C3C4C=CC(C4)C3C2=O)c2ccccc2n1C` (stereo not drawn) it was 1.17%. Consider `CNC[C@@H]1Oc2c(NS(C)(=O)=O)cccc2C(=O)N([C@@H](C)CO)C[C@H]1C`, for which the inhibition is -1.47%. Consider `CCOC(=O)c1c(NC(=O)C2CCN(S(=O)(=O)c3ccc(Cl)cc3)CC2)sc2c1CCCC2`, for which the inhibition was 6.08%. In the case of `CCc1ccc(C2C(C#N)=C(N)Oc3n[nH]c(CC(=O)OC)c32)cc1` (stereo not drawn) it was 1.71%; in that of `CN(C)/C=C(/C(=O)c1ccc(Cl)c(Cl)c1)c1nnnn1-c1ccccc1`, 4.6%; in that of `Cc1ccc(S(=O)(=O)N2CCCCC2)cc1NC(=O)CCNC(=O)c1ccccc1`, 2.26%. Take `CC[C@]12c3[nH]c4ccc(Cl)cc4c3CCN1C(=O)[C@@H](CC(=O)NCCN1CCOCC1)C[C@@H]2C(=O)N1CCN(C(=O)C2CC2)CC1`: the inhibition was 3.88%. For `CC(=O)N1CCCc2cc(S(=O)(=O)N3CCCC(C(=O)N4CCN(c5cccc(Cl)c5)CC4)C3)ccc21` (stereo not drawn), the inhibition was 39.7% (active). With `CCCCNC(=O)C(C)N(CCN(C)C)C(=O)CCCCCN1C(=O)NC(c2ccc(Cl)cc2)C(C(=O)OCc2ccccc2)=C1C` (stereo not drawn), the inhibition was 7.69%. `Cc1ccccc1S(=O)(=O)N1[C@@H](c2cccc(Cl)c2)C(C(=O)O)=CC[C@H]1c1ccc(Cl)cc1`: the inhibition was 90.2% (active). Under `O=C1CCC/C=C/C[C@@H](CC(=O)N(CCO)Cc2ccccc2)C(=O)NC[C@H](c2ccccc2)O1` stands 2.58%; under `O=C1OCCN1C(=O)[C@H]1[C@H](c2ccccc2)C(c2ccc(F)cc2)=NN1c1ccccc1`, 5.3%.

As to `Cc1occc1C(=O)Nc1cccc(S(=O)(=O)N2CCOCC2)c1`, the inhibition was 4.81%. In the case of `C[C@H](NC(=O)c1ccccc1Cl)C(=O)OCC(=O)N1CCN(c2ccccc2)CC1` it was 3.17%; in that of `COc1ccc(C)cc1NC(=O)CSc1cccc[n+]1[O-]`, -5.73%.

`CCOC(=O)C(C)Oc1cccc2c(=O)n(CC(=O)N3CCc4ccccc43)ccc12` (stereo not drawn): the inhibition is 12.2%. As to `Cc1noc(C)c1S(=O)(=O)N(CC(=O)Nc1ccc2c(c1)OCCO2)c1ccc(C(C)C)cc1`, the inhibition was 23.3%. As for `COc1cccc(NC(=O)C2c3cc(OC)c(OC)cc3C(=O)N(C)C2c2cccnc2)c1` (stereo not drawn), the inhibition was 10.3%. Under `C/C(N)=C(/C#N)C(=O)COC(=O)c1cc(-c2cccc(Br)c2)nc2ccccc12` stands 44.3%.
